# Source: PubChem (National Center for Advancing Translational Sciences (NCATS))
# The list is not random: actives were taken first. Their share in the collection is about 3.8%.
# HepG2 tox – counter-screen for TGF-b inhibitors: cytotoxicity in HepG2 cells. Potency, µM (series often up to 46.1 µM), inactives show at the top dose activity change, negative = cytotoxicity, hits mostly cytotoxic. AID 588856. 0.76% of 410,000 active. HepG2 CAGA-GFP viability, ATP luminescence, 18 h
#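 HepG2 CAGA-GFP cells (1000/well, DMEM with 1% FBS) received compound, then TGF-beta at 500 pg/mL final, and were incubated 18 hours at 37 degrees C. Viability was read by CellTiter-Glo luminescence. Media-only wells were set as complete cell-killing and DMSO as no toxicity.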
# TGFb SMAD3 inh – blocks TGF-b signaling. 1.2% of 410,000 active. Potency, µM (series often up to 46.1 µM), for inactives: at the top dose activity, negative = inhibition, actives largely listed as inhibitors. AID 588855. HepG2 CAGA-GFP TGF-b/SMAD3 reporter, GFP fluorescence, 18 h; TGF-beta stimulated, 500 pg/mL final; further: on the % scale 0 is the no-effect control and ±100 the full control effect; nearly all actives have a fitted effect of over 65% in size
#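 GFP signal (ex488/em500-530) from TGF-beta-stimulated HEPG2 CAGA-GFP cells, 500 pg/mL final, 18 h at 37 degrees C in DMEM plus 1% FBS, normalized to unstimulated and DMSO-stimulated controls.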
# ATXN viability – viability counter-screen for ATXN expression inhibitors | S2 cells (HEK-293 line with an ATXN2-luciferase reporter) viability, CellTiter-Fluor protease fluorescence, 24 h | Potency, µM (series often up to 56.7 µM), hits mostly cytotoxic | 0.49% of 400,000 active | AID 651635; further: nearly all actives have a fitted effect of over 40% in size
# ATXN2 expr inh – ATXN2 expression inhibition | HEK-293 ATXN2-luciferase reporter, luminescence, 24 h | Potency, µM (doses to about 57 µM), for inactives: top-dose activity change, negative = inhibition, most hits filed as inhibitors | AID 1745845 | 0.72% of 360,000 active; further: on the % scale 0 is the no-effect control and ±100 the full control effect; nearly all actives have a fitted effect of over 55% in size
#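 ATXN2-luciferase reporter cells (luciferase flanked by upstream and downstream ATXN2 gene portions) were treated 24 h at 37 °C with compounds at up to 57 uM. SteadyGlo luminescence gave expression; GF-AFC fluorescence gave viability.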
# Nrf2 inh – inhibitors of Nrf2 signaling; A549 ARE-Fluc reporter, luciferase luminescence, 18-24 h; Potency, µM (series often up to 46 µM), without a hit: at the highest dose activity change, negative = inhibition, most hits filed as inhibitors; 2.1% of 360,000 active; AID 504444; further: on the % scale 0 is the no-effect control and ±100 the full control effect; nearly all actives have a fitted effect of over 60% in size
#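 Quantitative HTS in A549 cells stably bearing an antioxidant response element-firefly luciferase construct. Inhibition of Nrf2-driven transcription was scored by luminescence after 18-24 h of compound exposure at 37 °C.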
# A549 tox – counter-screen for Nrf2 inhibitors: cytotoxicity in A549 cells. AID 504648. Potency, µM (series often up to 46 µM), for the others: at the highest dose activity change, negative = cytotoxicity, hits mostly inhibitors. A549 ARE-Fluc cells, CellTiter-Fluor viability, 18-24 h. 0.16% of 390,000 active; further: on the % scale 0 is the no-effect control and ±100 the full control effect
#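 Cytotoxicity counterscreen: CellTiter-Fluor fluorescence was measured in A549 ARE_Fluc cells after 18-24 h of compound exposure in a concentration series. The subsequent BugLite luminescent read reports ARE-luciferase activity.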
# The depositor's hits bear a star; i = inactive; u = inconclusive; x = no result given; [ ] = remark or other dose. The call rests on the fitted dose curve; in most records, active means well fitted curve in the direction sought with a large enough effect; inconclusive means small, poorly fitted or top-dose-only effect, or another doubt; inactive means no such curve, though single readings can be large; an effect the other way counts as inactive or inconclusive. Potency means the concentration at half of the fitted maximal effect.
SMILES,HepG2 tox,TGFb SMAD3 inh,ATXN viability,ATXN2 expr inh,Nrf2 inh,A549 tox
CCCn1nc(C(=O)Nc2ccc3nc(N4CCOCC4)sc3c2)ccc1=O,-16%,-20%,i,-25%,21µM*,-14%
Cc1ccc(C)c(Nc2nn3c(=O)c4ccc(C(=O)NCCC5=CCCCC5)cc4nc3s2)c1,-3%,u,i,14%,-10%,4%
CC1=C(c2ccccc2)SC2=NCCN21,-10%,-6%,i,2%,-14%,8%
CO[C@H]1[C@H](NC(=O)c2ccco2)c2ccccc2C12CCN(Cc1cccn1-c1ccccn1)CC2,x,x,i,x,x,x
COc1cc(COCC(O)CN2CCN(CCN3C(=O)c4cccc5cccc(c45)C3=O)CC2)cc(OC)c1OC (stereo not drawn),-57%,u,i,-18%,-8%,-17%
Cc1cc(N/N=C/c2ccc(F)cc2)nc(-n2nc(C)cc2C)n1,-5%,u,i,0%,u,0%
O=C(/C=C/c1cccc([N+](=O)[O-])c1)Nc1ccc(NC(=O)c2cccs2)cc1,27%,9%,u,u,-6%,-3%
CC(O/N=C(\N)c1ccccc1)C(=O)Nc1cccc(C(F)(F)F)c1 (stereo not drawn),-23%,u,i,-26%,5%,1%
CC(=NNC(=S)N1CC2CCC(CC2)C1)c1ccccn1,13µM*,u,u,x,x,x
O=C(Nc1cccc(S(=O)(=O)N2CCCCCC2)c1)C1CCN(C(=O)c2ccc(F)cc2)CC1,-17%,u,u,-11%,26µM*,-4%
O=C(NCCc1nc2ccccc2n1CCCOc1ccc(Cl)cc1)C1CCCCC1,-97%,18µM*,x,x,u,u
COc1ccc(CCNC(=O)C(=O)NCC2OCCN2S(=O)(=O)c2ccc3c(c2)OCCO3)cc1OC (stereo not drawn),2%,-4%,i,1%,u,-6%
Cc1cc(C)c(C)c(S(=O)(=O)N2CCN(C(=O)c3ccccc3OCc3c(C)noc3C)CC2)c1C,-3%,12%,i,-17%,18µM*,-26%
C=C1CCN(C(CC(C)C)C(=O)O)S(=O)(=O)c2ccccc21 (stereo not drawn),3%,-2%,x,x,12%,-3%
Cc1ccc(C(=O)Nc2cccc(S(=O)(=O)N3CCCCC3)c2)cc1S(=O)(=O)N1CCOCC1,-4%,-25%,i,-16%,7.3µM*,-6%
Cc1cc(C)c(NS(=O)(=O)c2cc(-c3onc(C)c3C)ccc2C)c(C)c1,13%,-10%,x,x,u,9%
S=C(NCCCc1cnc[nH]1)NCCCN(Cc1ccc(Cl)cc1)c1cc(-c2ccccc2)ccn1,-94%,u,x,x,-19%,-24%
S=C1SCN(CC2CC2)CN1CC1CC1,-10%,11µM*,i,u,-22%,3%
Cc1ccc(C(=O)Nc2ccc3c(c2)OCO3)cc1,-21%,-23%,i,-11%,u,-3%
O=C(COC(=O)C12CC3CC(CC(Cl)(C3)C1)C2)NCc1ccco1,-3%,-5%,x,x,2%,-2%
O=C(NNC(=O)c1cc(-c2ccccc2)n(-c2ccccc2)n1)c1cccc([N+](=O)[O-])c1,1%,-11%,i,-9%,7%,11%
Cn1c(CC(=O)NC(C)(C)CO)c(Sc2ccccc2)c2ccccc21,-1%,0%,i,-3%,17%,-6%
CCOC(=O)N1C(=O)[C@@](c2ccc(Cl)cc2)(C(C)C)N1C(=O)OCC,16µM*,u,x,u,u,-16%
CCOc1cc(C(Nc2cc(C)ccn2)c2ccc3cccnc3c2O)ccc1OC (stereo not drawn),-49%,0.79µM*,x,x,5%,0%
C=CCNc1nc(NCCCN2CCCC2=O)c2sc(-c3ccccc3)cc2n1,-13%,u,i,-31%,x,x
SMILES,HepG2 tox,TGFb SMAD3 inh,ATXN viability,ATXN2 expr inh,Nrf2 inh,A549 tox
CN(C(=O)c1ccc(NC(=O)c2ccco2)cc1)c1ccccc1,7.9µM*,-2%,x,17%,1%,1%
CCN(CC)S(=O)(=O)c1cccc(C(=O)N[C@H](C(=O)Nc2nc3ccccc3s2)C(C)C)c1,-28%,u,i,10%,5%,-8%
COc1ccc(Br)cc1S(=O)(=O)NNC(=O)c1c(C)nc2ccccn12,1%,2%,i,-3%,-18%,-10%
CCc1ccc(CNC(=O)Cn2ccc3cc(S(=O)(=O)N4CCCCCC4)ccc32)cc1,-28%,0%,i,-14%,-26%,-13%
CCc1nn(CC(=O)N2CC(C)CC(C)C2)c(=O)c2cccn12 (stereo not drawn),0%,0%,i,x,8%,14%
COc1cc(Cl)c(C)cc1Nc1c2c(nc3ccccc13)CCC2,11µM*,16µM*,14µM*,u,4%[9.27 µM],u
Clc1ccc(-n2nnnc2-c2cnc(-c3ccncc3)nc2-c2cccs2)cc1,-30%,-17%,i,-11%,u,-14%
COc1ccc(C)cc1S(=O)(=O)N1CCCC(C(=O)N2CCN(c3ccccc3)CC2)C1 (stereo not drawn),-1%,u,i,u,26µM*,1%
COc1ccc(-c2nnc(SCC(=O)N(C)Cc3ccccc3)o2)cc1OC,-38%,u,i,3%,23µM*,-13%
CCN1CCN(C(=O)C(C)Sc2nc3nc(C)cc(C)n3n2)CC1 (stereo not drawn),-4%,3%,i,8%,16%,1%
CCc1ccn2cc(-c3ccc4c(c3)OCO4)nc2c1,-62%,-23%,u,3.5µM*,u,1%
CC(Sc1ccccc1)C(=O)N/N=C/c1ccccc1 (stereo not drawn),-12%,8%,i,19%,-7%,0%
Cn1c(=O)c2c(nc(NCCCO)n2C/C=C/c2ccccc2)n(C)c1=O,-17%,-5%,i,2%,x,-3%
CCOC(=O)Cc1c(Sc2ccccc2)c2ccccc2n1C,-19%,-23%,i,-13%,23µM*,-11%
O=C(Nc1ccccc1)c1cn(CCBr)cn1,-4%,15%,i,x,u,7%
Cc1ccc(S(=O)(=O)Nc2cccc3c2O[C@H](CN(C)C(=O)Nc2ccc(C(F)(F)F)cc2)[C@@H](C)CN([C@H](C)CO)C3=O)cc1,-7%,u,u,-8%,18µM*,-18%
COc1ccc(-c2cn3nc(N4CCCC(C(=O)Nc5ccccc5OC)C4)sc3n2)cc1 (stereo not drawn),-6%,u,x,x,u,4%
